Source: the supplement of paper PMC10849652
Of roughly 7,900 targets only a part is listed; those with a hit were picked by preference. About 0.6% of all pairs of compound and target were hits.

Experiments:
Assay in all cases: log2 fold change, soluble protein after heating vs DMSO (PISA); higher = thermal stabilisation; K562 cells, 10 uM, 30 min; active = over 0.2 and 3.5 SD of the protein, either way, in both replicates (recomputed)
erlotinib = compound: C#Cc1cccc(Nc2ncnc3cc(OCCOC)c(OCCOC)cc23)c1 [erlotinib]
How it was run: (§1)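 K562 cells at 2×10^6 cells/mL were exposed to 10 μM compound for 30 min, then aliquots were heated for 3 min across 48°C-58°C, pooled, and extracted in PBS containing 0.5% NP-40 at 4°C. The supernatant after 21,000xg for 90 min was taken as soluble protein and measured by TMTpro 16plex LC-MS/MS with channel sums equalised. Thermal stability is reported relative to control samples, with values from duplicates. Fold changes are given on a log2 scale.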

[1] = compound: C/C(=N\NC(=O)C1=CC(=CC=C1)S(=O)(=O)N2CCOCC2)/C3=C(C=CC(=C3)Cl)O
How it was run: as §1

[2] = compound: C1=CC(=C(C=C1Cl)C2=NC3=NC=CN=C3C(=N2)NC4=CC=NC=C4)F
How it was run: as §1

[3] = compound: C1=CC(=CC=C1C2=NC3=C(N2)C=C(C=C3)C(=O)N)OC4=CC=C(C=C4)Cl
How it was run: as §1

[4] = compound: C1=CC2=C(C=CC(=C2)/C=C\3/C(=O)NC(=NCC4=CC=CS4)S3)N=C1
How it was run: as §1

[5] = compound: C1=CC2=NC=CN=C2C=C1/C=C/3\C(=O)NC(=O)S3
How it was run: as §1

[6] = compound: C1=CC=C(C=C1)C2=NC(=C(N2)C3=CC=NC=C3)C4=CC(=C(C=C4)Cl)O
How it was run: as §1

[7] = compound: C1=CC=C2C(=C1)C3=NNC4=CC=CC(=C43)C2=O
How it was run: as §1

[8] = compound: C1CCN(C1)C(=O)NC2=CC=CC(=C2)NC3=NC=C(C(=N3)NCCC4=CN=CN4)Br
How it was run: as §1

[9] = compound: C1CN(CCC1(CC2=CC=C(C=C2)Cl)N)C3=NC=NC4=C3C=CN4
How it was run: as §1

IRAK-1-4 Inhibitor I = compound: C1COCCN1CCN2C3=CC=CC=C3N=C2NC(=O)C4=CC(=CC=C4)[N+](=O)[O-] [IRAK-1-4 Inhibitor I]
How it was run: as §1

ibrutinib = compound: C=CC(=O)N1CCC[C@@H](n2nc(-c3ccc(Oc4ccccc4)cc3)c3c(N)ncnc32)C1 [ibrutinib]
How it was run: as §1

[10] = compound: CC(=O)c1cnc2ccc(-c3cc(Cl)c(O)c(Cl)c3)nc2c1N[C@H]1CC[C@H](CN(C)C)CC1
How it was run: as §1

ralimetinib = compound: CC(C)(C)Cn1c(N)nc2ccc(-c3[nH]c(C(C)(C)C)nc3-c3ccc(F)cc3)nc21 [ralimetinib]
How it was run: as §1

[11] = compound: CC(C)(O)CC(=O)NCCn1ccc2ncnc(Nc3ccc(Oc4cccc(C(F)(F)F)c4)c(Cl)c3)c21
How it was run: as §1

[12] = compound: CC(C)C1=C2N=C(C=C(N2N=C1)NCC3=CC=CC=C3)NCCCCCCN
How it was run: as §1

[13] = compound: CC(C)C[C@@H](C=O)NC(=O)[C@H](CC(C)C)NC(=O)[C@H](CC(C)C)NC(=O)OCc1ccccc1
How it was run: as §1

pinometostat = compound: CC(C)N(C[C@H]1O[C@@H](n2cnc3c(N)ncnc32)[C@H](O)[C@@H]1O)[C@H]1C[C@@H](CCc2nc3cc(C(C)(C)C)ccc3[nH]2)C1 [pinometostat]
How it was run: as §1

[14] = compound: CC1=C(C(CC(=O)N1)C2=CC=C(C=C2)C(F)(F)F)C(=O)NC3=C(C=C4C(=C3)C=NN4)F
How it was run: as §1

[15] = compound: CC1=C(C2=C(C=C1)C(=O)C3=CC=CC=C3N2CCCN)C
How it was run: as §1

Measured: log2 fold change

RRAS2 isoform 4 (UniProt P62070)
Chain of UniProt P62070 (P62070 whole entry, looked up): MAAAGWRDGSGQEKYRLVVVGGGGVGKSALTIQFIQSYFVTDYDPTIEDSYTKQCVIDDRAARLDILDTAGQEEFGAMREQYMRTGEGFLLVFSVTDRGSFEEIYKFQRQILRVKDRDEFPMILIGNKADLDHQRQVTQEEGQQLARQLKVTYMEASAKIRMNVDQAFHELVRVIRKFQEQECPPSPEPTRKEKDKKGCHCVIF
inactive: erlotinib 0.002 | [1] -0.076 | [2] -0.046 | [3] 0.015 | [4] -0.006 | [5] 0.038 | [6] -0.015 | [7] -0.059 | [8] -0.085 | [9] 0.093 | IRAK-1-4 Inhibitor I 0.011 | ibrutinib 0.097 | [10] -0.009 | ralimetinib -0.023 | [11] 0.242 | [12] 0.077 | [13] 0.005 | pinometostat -0.034 | [14] -0.019 | [15] 0.077

SERINC3 (UniProt Q13530)
inactive: erlotinib -0.051 | [1] 0.016 | [2] -0.064 | [3] 0.041 | [4] -0.043 | [5] 0.063 | [6] 0.006 | [7] 0.029 | [8] 0.007 | [9] 0.06 | IRAK-1-4 Inhibitor I -0.006 | ibrutinib -0.01 | [10] -0.027 | ralimetinib -0.14 | [11] -0.304 | [13] 0.17 | pinometostat -0.01 | [14] 0 | [15] -0.039
active: [12] -0.399

RBM25 (UniProt P49756)
inactive: erlotinib 0.142 | [1] -0.037 | [2] -0.039 | [3] -0.025 | [4] -0.014 | [5] 0.055 | [6] -0.012 | [7] -0.008 | [8] -0.076 | [9] -0.137 | IRAK-1-4 Inhibitor I 0.031 | ibrutinib 0.01 | [10] -0.032 | ralimetinib 0.102 | [11] -0.044 | [12] 0.026 | [13] 0.057 | pinometostat -0.039 | [14] -0.001 | [15] 0.042

RUFY1 (UniProt Q96T51)
Chain of UniProt Q96T51 (Q96T51 whole entry, looked up): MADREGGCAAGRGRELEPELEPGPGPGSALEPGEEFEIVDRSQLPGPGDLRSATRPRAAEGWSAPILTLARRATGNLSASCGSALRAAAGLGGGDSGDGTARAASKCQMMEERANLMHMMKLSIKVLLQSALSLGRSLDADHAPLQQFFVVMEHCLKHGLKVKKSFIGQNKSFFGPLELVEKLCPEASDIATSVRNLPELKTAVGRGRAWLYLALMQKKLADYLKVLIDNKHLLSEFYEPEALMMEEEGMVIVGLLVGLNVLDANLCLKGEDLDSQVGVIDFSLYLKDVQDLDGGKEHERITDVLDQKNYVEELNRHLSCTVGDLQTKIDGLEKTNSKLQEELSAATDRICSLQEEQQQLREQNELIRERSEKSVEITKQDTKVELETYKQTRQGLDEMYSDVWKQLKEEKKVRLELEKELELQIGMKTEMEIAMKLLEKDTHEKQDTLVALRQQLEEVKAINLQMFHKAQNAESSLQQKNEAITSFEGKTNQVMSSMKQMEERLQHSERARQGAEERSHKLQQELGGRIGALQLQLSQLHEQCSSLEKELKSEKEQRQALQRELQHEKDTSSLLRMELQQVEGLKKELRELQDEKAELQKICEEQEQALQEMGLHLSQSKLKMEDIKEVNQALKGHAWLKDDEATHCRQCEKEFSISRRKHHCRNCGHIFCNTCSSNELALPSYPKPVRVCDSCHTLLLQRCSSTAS
inactive: erlotinib 0.01 | [1] 0.094 | [2] -0.046 | [3] -0.018 | [4] 0.022 | [5] 0.034 | [6] -0.027 | [7] 0 | [8] 0.031 | [9] -0.084 | IRAK-1-4 Inhibitor I -0.019 | ibrutinib -0.002 | [10] 0.101 | ralimetinib 0.034 | [11] -0.092 | [12] -0.182 | [13] 0.011 | pinometostat 0.083 | [14] -0.003 | [15] -0.014

RPRD1B (UniProt Q9NQG5)
Chain of UniProt Q9NQG5 (Q9NQG5 whole entry, looked up): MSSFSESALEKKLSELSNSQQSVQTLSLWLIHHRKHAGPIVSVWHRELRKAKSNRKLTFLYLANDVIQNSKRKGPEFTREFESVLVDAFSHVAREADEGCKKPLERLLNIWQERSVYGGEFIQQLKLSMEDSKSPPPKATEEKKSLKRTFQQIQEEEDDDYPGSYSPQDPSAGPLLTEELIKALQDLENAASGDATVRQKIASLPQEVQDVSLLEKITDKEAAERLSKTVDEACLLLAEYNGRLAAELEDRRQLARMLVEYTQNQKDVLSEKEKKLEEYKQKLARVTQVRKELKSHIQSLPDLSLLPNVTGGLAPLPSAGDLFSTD
inactive: erlotinib -0.065 | [1] 0.086 | [2] 0.036 | [3] 0.028 | [4] 0.063 | [5] 0.052 | [6] 0.042 | [7] -0.005 | [8] 0.009 | [9] -0.046 | IRAK-1-4 Inhibitor I 0 | ibrutinib -0.021 | [10] -0.017 | ralimetinib 0 | [11] -0.06 | [12] -0.018 | [13] -0.028 | pinometostat -0.038 | [14] 0.022 | [15] 0.104

SLC18B1 (UniProt Q6NT16)
Chain of UniProt Q6NT16 (Q6NT16 whole entry, looked up): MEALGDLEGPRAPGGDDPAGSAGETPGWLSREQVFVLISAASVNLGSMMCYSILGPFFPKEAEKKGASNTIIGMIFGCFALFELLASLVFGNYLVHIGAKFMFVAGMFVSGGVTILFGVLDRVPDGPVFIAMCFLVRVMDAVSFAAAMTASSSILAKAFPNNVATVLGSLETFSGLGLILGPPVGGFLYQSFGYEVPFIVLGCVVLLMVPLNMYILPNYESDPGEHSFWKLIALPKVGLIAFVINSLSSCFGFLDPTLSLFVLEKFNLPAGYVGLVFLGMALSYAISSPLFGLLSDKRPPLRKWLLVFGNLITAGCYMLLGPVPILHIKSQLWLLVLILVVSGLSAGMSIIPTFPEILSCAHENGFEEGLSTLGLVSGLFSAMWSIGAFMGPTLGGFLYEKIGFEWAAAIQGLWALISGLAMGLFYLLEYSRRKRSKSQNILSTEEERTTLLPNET
active: [12] -0.356
inactive: erlotinib -0.011 | [1] -0.09 | [2] 0.067 | [3] 0.06 | [4] 0.108 | [5] 0 | [6] 0.12 | [7] 0.002 | [8] -0.037 | [9] 0.081 | IRAK-1-4 Inhibitor I 0.135 | ibrutinib 0.042 | [10] 0.016 | ralimetinib -0.044 | [11] -0.023 | [13] -0.05 | pinometostat 0.02 | [14] 0.05 | [15] -0.036

RPS12 (UniProt P25398)
active: [15] -0.314
inactive: erlotinib -0.115 | [1] -0.082 | [2] -0.072 | [3] -0.001 | [4] -0.021 | [5] -0.002 | [6] 0.008 | [7] -0.02 | [8] 0.027 | [9] -0.05 | IRAK-1-4 Inhibitor I -0.063 | ibrutinib 0.036 | [10] 0.051 | ralimetinib 0.043 | [11] 0.003 | [12] 0.036 | [13] -0.024 | pinometostat 0.024 | [14] 0.095

RHEB (UniProt Q15382)
Chain of UniProt Q15382 (Q15382 whole entry, looked up): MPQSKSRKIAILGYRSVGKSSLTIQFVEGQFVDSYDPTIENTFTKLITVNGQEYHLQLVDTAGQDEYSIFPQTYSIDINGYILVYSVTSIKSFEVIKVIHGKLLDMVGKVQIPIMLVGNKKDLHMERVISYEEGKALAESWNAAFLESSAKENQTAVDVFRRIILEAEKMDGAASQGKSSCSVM
inactive: erlotinib 0.028 | [1] 0.042 | [2] 0.075 | [3] -0.041 | [4] 0.008 | [5] 0.008 | [6] -0.008 | [7] -0.004 | [8] -0.005 | [9] 0.041 | IRAK-1-4 Inhibitor I 0.006 | ibrutinib -0.016 | [10] -0.04 | ralimetinib -0.112 | [11] -0.01 | [12] 0.027 | [13] -0.055 | pinometostat -0.035 | [14] -0.014 | [15] 0.093

RNF220 (UniProt Q5VTB9)
Chain of UniProt Q5VTB9 (Q5VTB9 whole entry, looked up): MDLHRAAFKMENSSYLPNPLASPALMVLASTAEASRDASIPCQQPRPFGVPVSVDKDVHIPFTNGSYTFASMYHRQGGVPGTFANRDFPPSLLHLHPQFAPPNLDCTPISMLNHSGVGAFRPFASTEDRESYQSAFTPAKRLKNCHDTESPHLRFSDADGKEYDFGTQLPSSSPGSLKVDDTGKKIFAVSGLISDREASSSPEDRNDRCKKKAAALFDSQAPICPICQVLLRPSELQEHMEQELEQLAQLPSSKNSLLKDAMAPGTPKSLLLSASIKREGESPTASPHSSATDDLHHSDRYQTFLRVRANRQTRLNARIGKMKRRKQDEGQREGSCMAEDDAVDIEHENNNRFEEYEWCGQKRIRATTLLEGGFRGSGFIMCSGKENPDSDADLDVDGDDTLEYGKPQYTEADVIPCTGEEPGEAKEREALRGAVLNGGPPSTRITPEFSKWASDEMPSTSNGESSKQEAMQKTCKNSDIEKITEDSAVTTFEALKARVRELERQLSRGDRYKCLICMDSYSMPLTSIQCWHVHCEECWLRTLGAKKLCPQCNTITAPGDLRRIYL
inactive: erlotinib 0.017 | [1] 0.034 | [2] 0.017 | [3] 0.011 | [4] 0.034 | [5] 0.03 | [6] 0.026 | [7] 0.011 | [8] -0.008 | [9] -0.022 | IRAK-1-4 Inhibitor I 0.017 | ibrutinib -0.032 | [10] -0.02 | ralimetinib -0.045 | [11] 0.021 | [12] -0.011 | [13] -0.046 | pinometostat -0.076 | [14] -0.023 | [15] 0.004

SDHAF2 (UniProt Q9NX18)
Chain of UniProt Q9NX18 (Q9NX18 whole entry, looked up): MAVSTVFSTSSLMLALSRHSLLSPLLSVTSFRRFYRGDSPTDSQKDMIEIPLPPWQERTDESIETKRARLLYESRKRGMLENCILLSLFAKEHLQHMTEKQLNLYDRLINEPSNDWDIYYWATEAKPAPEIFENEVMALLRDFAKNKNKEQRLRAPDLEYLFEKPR
inactive: erlotinib -0.021 | [2] 0.083 | [3] 0.018 | [4] -0.102 | [5] 0.051 | [6] -0.035 | [7] 0.114 | [8] 0.068 | [9] -0.091 | IRAK-1-4 Inhibitor I 0.013 | ibrutinib -0.004 | [10] 0.124 | ralimetinib -0.044 | [11] -0.011 | [12] -0.042 | [13] 0.084 | pinometostat -0.014 | [14] 0.015 | [15] -0.01
active: [1] 0.304

RNF187 (UniProt Q5TA31)
active: [13] 0.424
inactive: erlotinib 0.095 | [1] -0.05 | [2] -0.061 | [3] -0.028 | [4] 0.101 | [5] -0.028 | [6] -0.067 | [7] 0.008 | [8] 0.017 | [9] -0.056 | IRAK-1-4 Inhibitor I 0.059 | ibrutinib 0.045 | [10] -0.124 | ralimetinib 0.039 | [11] 0.024 | [12] 0.077 | pinometostat -0.075 | [14] 0.046 | [15] -0.226

RIC8A isoform 3 (UniProt Q9NPQ8)
Chain of UniProt Q9NPQ8 (Q9NPQ8 whole entry, looked up): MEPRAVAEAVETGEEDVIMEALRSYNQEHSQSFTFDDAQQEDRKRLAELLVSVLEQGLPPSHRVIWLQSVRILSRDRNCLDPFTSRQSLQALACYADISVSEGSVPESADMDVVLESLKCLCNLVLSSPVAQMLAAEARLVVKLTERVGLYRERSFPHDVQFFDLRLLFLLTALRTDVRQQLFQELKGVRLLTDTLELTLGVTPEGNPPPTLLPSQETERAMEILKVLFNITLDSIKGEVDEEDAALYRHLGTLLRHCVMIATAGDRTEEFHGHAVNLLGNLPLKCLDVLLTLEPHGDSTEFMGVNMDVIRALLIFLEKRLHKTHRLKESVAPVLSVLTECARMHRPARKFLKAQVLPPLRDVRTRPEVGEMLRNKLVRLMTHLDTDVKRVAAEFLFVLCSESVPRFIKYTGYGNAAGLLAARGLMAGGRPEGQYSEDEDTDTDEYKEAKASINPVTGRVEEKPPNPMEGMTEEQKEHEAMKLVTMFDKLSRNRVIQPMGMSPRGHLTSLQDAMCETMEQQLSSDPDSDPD
inactive: erlotinib 0.063 | [1] 0.114 | [2] 0 | [3] -0.031 | [4] 0.114 | [5] -0.052 | [6] 0.005 | [7] -0.021 | [8] -0.071 | [9] -0.057 | IRAK-1-4 Inhibitor I -0.073 | ibrutinib -0.051 | [10] -0.193 | ralimetinib 0.06 | [11] -0.052 | [12] -0.354 | [13] 0.066 | pinometostat 0.166 | [14] -0.005 | [15] -0.132

RPP25L (UniProt Q8N5L8)
Chain of UniProt Q8N5L8 (Q8N5L8 whole entry, looked up): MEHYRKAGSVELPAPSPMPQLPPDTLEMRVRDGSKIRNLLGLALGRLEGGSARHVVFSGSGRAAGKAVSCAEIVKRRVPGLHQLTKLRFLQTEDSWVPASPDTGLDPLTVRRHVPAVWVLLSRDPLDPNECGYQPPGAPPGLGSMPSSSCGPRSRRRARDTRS
active: erlotinib 0.274 | [15] -0.288
inactive: [1] -0.004 | [2] -0.029 | [3] 0.031 | [4] -0.001 | [5] 0.041 | [6] 0.014 | [7] -0.065 | [8] 0.01 | [9] 0.01 | IRAK-1-4 Inhibitor I -0.102 | ibrutinib 0.021 | [10] -0.004 | ralimetinib 0.049 | [11] -0.015 | [12] -0.293 | [13] 0.035 | pinometostat -0.002 | [14] -0.014

RAD51 (UniProt Q06609)
Chain of UniProt Q06609 (Q06609 whole entry, looked up): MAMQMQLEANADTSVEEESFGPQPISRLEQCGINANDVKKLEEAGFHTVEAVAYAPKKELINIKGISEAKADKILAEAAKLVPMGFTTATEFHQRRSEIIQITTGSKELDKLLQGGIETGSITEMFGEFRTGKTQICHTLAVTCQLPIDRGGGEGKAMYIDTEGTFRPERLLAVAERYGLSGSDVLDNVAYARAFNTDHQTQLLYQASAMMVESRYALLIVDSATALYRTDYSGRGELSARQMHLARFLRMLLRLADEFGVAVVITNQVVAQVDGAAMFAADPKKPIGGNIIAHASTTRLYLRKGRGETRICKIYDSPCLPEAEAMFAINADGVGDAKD
inactive: erlotinib 0.29 | [1] 0.06 | [2] 0.044 | [3] 0.032 | [4] 0.067 | [5] 0.017 | [6] -0.025 | [7] -0.032 | [8] -0.014 | [9] 0.013 | IRAK-1-4 Inhibitor I 0.017 | ibrutinib 0.013 | [10] -0.061 | ralimetinib -0.074 | [11] -0.059 | [12] -0.016 | [13] 0.048 | pinometostat -0.024 | [14] 0.05 | [15] 0.102

RMC1 (UniProt Q96DM3)
Chain of UniProt Q96DM3 (Q96DM3 whole entry, looked up): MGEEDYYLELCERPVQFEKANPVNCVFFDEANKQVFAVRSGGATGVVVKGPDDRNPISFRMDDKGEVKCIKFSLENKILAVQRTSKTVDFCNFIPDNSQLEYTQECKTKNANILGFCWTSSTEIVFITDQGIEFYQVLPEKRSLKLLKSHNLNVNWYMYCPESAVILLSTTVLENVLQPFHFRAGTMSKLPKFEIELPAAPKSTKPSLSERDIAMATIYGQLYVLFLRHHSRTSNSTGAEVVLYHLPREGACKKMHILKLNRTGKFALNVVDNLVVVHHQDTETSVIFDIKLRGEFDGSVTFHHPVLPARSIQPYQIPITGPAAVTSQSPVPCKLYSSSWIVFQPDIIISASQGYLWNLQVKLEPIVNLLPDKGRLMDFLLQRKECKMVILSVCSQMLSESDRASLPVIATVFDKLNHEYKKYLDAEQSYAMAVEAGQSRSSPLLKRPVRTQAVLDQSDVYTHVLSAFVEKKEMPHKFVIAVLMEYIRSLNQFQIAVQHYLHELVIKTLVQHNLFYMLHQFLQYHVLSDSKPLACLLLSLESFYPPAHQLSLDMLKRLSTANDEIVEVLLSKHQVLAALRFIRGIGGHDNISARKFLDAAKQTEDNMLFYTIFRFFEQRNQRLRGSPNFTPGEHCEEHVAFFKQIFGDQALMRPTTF
inactive: erlotinib 0.028 | [1] 0.124 | [2] 0.048 | [3] 0.04 | [4] 0.027 | [5] -0.038 | [6] 0.011 | [7] -0.055 | [8] 0.048 | [9] -0.038 | IRAK-1-4 Inhibitor I 0.038 | ibrutinib 0.03 | [10] -0.026 | ralimetinib -0.025 | [11] -0.002 | [12] -0.209 | [13] 0.011 | pinometostat -0.015 | [14] 0.028 | [15] 0.039

RIOK2 (UniProt Q9BVS4)
Chain of UniProt Q9BVS4 (Q9BVS4 whole entry, looked up): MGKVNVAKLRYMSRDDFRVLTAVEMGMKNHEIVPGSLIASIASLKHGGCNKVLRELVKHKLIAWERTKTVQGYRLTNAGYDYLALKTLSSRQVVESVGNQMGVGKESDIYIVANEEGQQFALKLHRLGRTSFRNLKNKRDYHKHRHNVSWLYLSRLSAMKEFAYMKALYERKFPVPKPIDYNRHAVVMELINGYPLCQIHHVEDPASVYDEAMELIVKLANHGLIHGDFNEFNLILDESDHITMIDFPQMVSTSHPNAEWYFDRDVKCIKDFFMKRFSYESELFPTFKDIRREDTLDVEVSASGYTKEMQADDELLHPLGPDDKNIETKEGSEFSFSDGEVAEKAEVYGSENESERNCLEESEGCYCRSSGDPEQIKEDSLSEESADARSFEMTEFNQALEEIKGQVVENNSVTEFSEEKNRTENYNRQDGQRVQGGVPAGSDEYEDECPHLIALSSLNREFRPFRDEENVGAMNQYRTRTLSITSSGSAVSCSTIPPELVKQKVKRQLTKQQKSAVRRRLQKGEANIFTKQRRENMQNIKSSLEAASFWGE
inactive: erlotinib -0.081 | [1] -0.064 | [2] -0.149 | [3] 0.097 | [4] -0.043 | [5] -0.055 | [6] -0.01 | [7] 0.055 | [8] 0.035 | [9] -0.209 | IRAK-1-4 Inhibitor I -0.061 | ibrutinib 0.013 | ralimetinib 0.119 | [11] 0 | [12] -0.014 | [13] 0.084 | pinometostat 0.132 | [14] -0.014 | [15] -0.068
active: [10] 0.465
